Source: PubChem BioAssay
M1 ag: M1 muscarinic receptor agonism. CHO-M1 cells, Fluo-4 calcium fluorescence, agonist mode; hits give high values. B-score at 10 µM. hit rate 3% among 64,000;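 active means fluorescence rise, raw or as B-score row- and column-corrected plate score, outside the 99.7% band of its plate's samples, either direction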
Htt clearance: compounds clearing mutant huntingtin protein; HeLa Exon1htt(103Q)mCFP, aggregate imaging; zero = plate's median compound well; hit rate 0.42% among 47,000; inhibition, % at 1.5 µM; AID 853;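 active means inhibition of aggregate fluorescence above about 70%, also judged a hit by eye on the cell image, limit read from the data, passing the limit was not always enough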;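 further: cells exposed to compound for three days before fixation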
D1 allo mod: D1 dopamine receptor (human) allosteric modulation | HEK293 D1, CRE-luciferase, dopamine EC30 potentiation; actives deviate in either direction | hit rate 5.9% among 58,000 | P21728 | B-score at 10 µM;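 active means luminescence count or its row- and column-corrected plate score outside the 99.7% band of the plate's sample wells, on either side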
Target sequence (P21728 whole entry, looked up): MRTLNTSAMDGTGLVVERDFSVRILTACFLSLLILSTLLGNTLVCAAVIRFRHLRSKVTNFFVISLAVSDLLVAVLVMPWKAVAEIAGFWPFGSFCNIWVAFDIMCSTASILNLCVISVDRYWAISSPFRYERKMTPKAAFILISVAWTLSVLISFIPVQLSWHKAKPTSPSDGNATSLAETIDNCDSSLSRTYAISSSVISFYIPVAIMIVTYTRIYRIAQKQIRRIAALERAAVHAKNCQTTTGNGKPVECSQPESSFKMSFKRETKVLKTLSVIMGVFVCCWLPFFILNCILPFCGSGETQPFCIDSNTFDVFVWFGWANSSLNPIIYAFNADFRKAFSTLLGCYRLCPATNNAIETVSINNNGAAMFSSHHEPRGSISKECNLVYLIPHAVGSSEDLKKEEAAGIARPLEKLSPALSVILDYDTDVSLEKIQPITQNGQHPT
M1 antag: antagonists of rat M1 muscarinic receptor. hit rate 3.4% among 64,000. AID 628. CHO-M1 cells, Fluo-4 calcium, ACh EC80 antagonist mode; hits give low values. P08482. B-score at 10 µM;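 active means calcium fluorescence response, raw or row-and-column corrected B-score, differing from the plate sample mean either way at a set confidence level, mostly lower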
D1 mod confirm: confirmation of human D1 dopamine receptor allosteric modulators; luminescence at 10 µM; hit rate 88% among 2,200; shares compounds with D1 allo mod; HEK293 D1 CRE-luciferase, dopamine EC30 potentiation; hits give high values; AID 642;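 active means luminescence in either of two replicates above the same-plate mean plus 3 SD of the low-dose dopamine control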
D1 no dopamine: secondary test of D1 modulators: activity without dopamine; HEK293 D1 CRE-luciferase, luminescence, no dopamine; hits give high values; shares compounds with D1 allo mod; luminescence at 10 µM; hit rate 0.8% among 1,900; in the data active means luminescence above about 3900
Isoprot counter: counter-screen for D1 modulators: isoproterenol response in HEK293 cells; shares compounds with D1 allo mod; HEK293 D1 CRE-luciferase, isoproterenol EC30 counter-screen; hits give high values; luminescence at 10 µM; hit rate 63% among 2,200; AID 647;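 active means luminescence in either replicate above plate mean of wells with a partly effective reference agonist dose plus 3 SD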;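 further: isoproterenol raises cAMP through native beta-adrenoceptor Gs so signal bypasses D1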
The depositor's hits bear a star; nt = not tested or not shown. The list is not random: actives were taken first. Their share in the collection is about 9.1%.

SMILES	M1 ag	Htt clearance	D1 allo mod	M1 antag	D1 mod confirm	D1 no dopamine	Isoprot counter
COC(=O)CCc1c(C)c(C#N)c2nc3ccccc3n2c1N1CCCC1	-0.65	8	5.5*	-0.13	10456*	nt	3348*
COc1ccc(C2C(C(=O)N3CCCC3)CC(=O)N2c2ccc(OC)cc2)cc1 (configuration not stated)	1.1	nt	0.18	0.11	nt	nt	nt
Cc1cc(C)n(CCc2nc3c4ccccc4nc(SCc4ccc(C#N)cc4)n3n2)n1	-0.99	nt	0.17	-0.39	nt	nt	nt
C=CCc1ccc(OCCOCCOc2ccccc2[N+](=O)[O-])c(OC)c1	nt	-27	nt	nt	nt	nt	nt
COc1ccc(C2=NOC(C(=O)Nc3ccc(C(C)=O)cc3)C2)cc1OC (configuration not stated)	0.025	35	5*	0.26	8288*	nt	2792*
Cn1c(=O)[nH]c(=O)c2c1nc(N1CCCCCC1)n2CCCSc1nc2ccccc2o1	1.3	15	7.3*	-0.38	7696*	1592	6660*
CCOC1(OCC)N=C(N)C2(C#N)C(c3ccc(NC(C)=O)cc3)C12C#N (configuration not stated)	0.44	nt	-0.28	-0.6	nt	nt	nt
CCOC(=O)C1CCCN(C(=O)c2ccc3c(c2)NC(=O)C(N2CCOCC2)S3)C1 (configuration not stated)	-1.2	nt	-0.26	-0.24	nt	nt	nt
COc1ccccc1NC(=O)CN(Cc1ccco1)C(=O)c1cccs1	-0.4	-30	1.2	0.015	nt	nt	nt
COc1cccc(/C=N/n2c(C)nc3ccccc3c2=O)c1O	1.6	17	0.73	-0.5	nt	nt	nt
COc1ccc(-c2nc(C)ncc2-c2csc(C)n2)c(O)c1	nt	20	nt	nt	nt	nt	nt
CCOc1ccc(-c2noc(CCC(N)=O)n2)cc1OCC	nt	nt	11*	nt	16532*	1780	3756*
Cc1nc2oc3c(NCC4CCCO4)ncnc3c2c2c1COC(C)(C)C2 (configuration not stated)	-1.4	nt	6.4*	0.36	9548*	nt	2624
CCn1cc(C(=O)OCc2ccccc2)c(=O)c2ccc(C)nc21	1.2	-19	5.9*	-0.097	9156*	1600	2792
CCCN1Cc2cccc(C(=O)NCc3ccc4c(c3)OCO4)c2C1=O	-0.62	nt	12*	0.71	15396*	1860	4224*
Cc1nn(C)c(C)c1/C=N/O	nt	-116	nt	nt	nt	nt	nt
CCOc1ccc(Cc2nc(-c3nonc3N)no2)cc1OCC	-0.022	nt	7.7*	-0.046	13988*	1580	3632*
CC1CCc2nc(NC(=O)Cc3cccs3)sc2C1 (configuration not stated)	-0.0047	16	-0.29	0.16	nt	nt	nt
Cc1cc(C)nc(Sc2ccc3nnc(C(F)(F)C(F)(F)C(F)(F)F)n3n2)n1	-0.21	nt	-0.0067	0.12	nt	nt	nt
COc1cccc(Cn2nnc(C(=O)NCc3ccccc3Cl)c2N)c1	-0.48	-134	6.8*	-2.1	16056*	1908	4360*
Cc1ccc(C)c(N2CCN(S(=O)(=O)c3ccc4c(c3)CCC(=O)N4)CC2)c1	2	-96	0.16	1.3	nt	nt	nt
CCn1ncc(C2=NOC(C(=O)NCc3ccc(Cl)cc3)C2)c1C (configuration not stated)	-1.8	nt	3.2	-0.057	nt	nt	nt
CCOc1ccc(Oc2ccc(-c3nnc(-c4ccccc4)o3)cc2[N+](=O)[O-])cc1	nt	19	nt	nt	nt	nt	nt
COc1cccc(-n2c(SCC(=O)Nc3cc(C)on3)nc3c([nH]c4ccccc43)c2=O)c1	0.4	27	5.7*	-0.23	10104*	1812	4472*
COc1ccc(S(=O)(=O)N2CCCCCC2)cc1C(=O)OCc1c(C)noc1C	0.05	-1	4.3*	-0.54	9164*	1508	5664*
SMILES	M1 ag	Htt clearance	D1 allo mod	M1 antag	D1 mod confirm	D1 no dopamine	Isoprot counter
O=C(Cn1ncc2c1-c1ccccc1OC2)N1CCN(Cc2ccc3c(c2)OCO3)CC1	0.85	nt	0.53	-0.17	nt	nt	nt
CCCc1[nH]nc2c1C(c1cc(OC)ccc1F)C(C#N)=C(N)O2 (configuration not stated)	1.2	6	8.2*	-1.1	9940*	nt	3020*
O=C(NCc1ccc(Cl)cc1)c1cc(-c2ccco2)on1	0.26	nt	0.083	-0.34	nt	nt	nt
COc1cc(NC(=O)CCn2c(=O)[nH]c3ccsc3c2=O)cc(OC)c1	-0.0081	-81	0.75	1.3	nt	nt	nt
CCCC(=O)Nc1c2c(nn1-c1ccc(OC)cc1)CS(=O)C2 (configuration not stated)	-1.1	nt	3.2*	0.28	5968	1700	2448
Cc1noc(C)c1CSc1nc2[nH]ncc2c(=O)n1-c1ccccc1	0.0024	nt	11*	0.75	14168*	1776	10060*
O=C(Oc1cccc(NC(=O)c2ccco2)c1)c1ccc(Br)c(S(=O)(=O)N2CCCCC2)c1	nt	-3	nt	nt	nt	nt	nt
COc1ccc(C2=NOC(C(=O)NCc3ccccn3)C2)cc1OC (configuration not stated)	nt	-15	nt	nt	nt	nt	nt
N#Cc1c(N)sc2c1CCN(CCc1ccccc1)C2	nt	-31	nt	nt	nt	nt	nt
c1ccc(Cc2nn3c(C4COc5ccccc5O4)nnc3s2)cc1 (configuration not stated)	0.098	22	6*	nt	14652*	1492	3728*
CCOC(=O)CNC(=O)CSc1nnc(-c2ccco2)n1Cc1ccco1	0.24	-28	-0.059	-0.084	nt	nt	nt
CC1CCN(C(=O)CSc2ccc3nnc(-c4ccc(F)cc4)n3n2)CC1	-0.67	nt	-0.11	0.39	nt	nt	nt
O=c1[nH]c(SCc2ccccc2Cl)nc2c1cnn2-c1ccccc1	-0.89	nt	7.6*	-0.0098	6188	nt	3076*
FC(F)C(F)(F)C(F)(F)C(F)(F)c1cc(-c2ccccc2)n[nH]1	-0.049	nt	1.9	-0.29	nt	nt	nt
COC(=O)c1c(N)c(C#N)c(C)n1-c1ccccc1	0.49	-19	3*	-0.056	8468*	1628	3376*
CCSc1nc2cc(C(=O)OC)ccc2c(=O)n1CC	0.43	nt	10*	0.028	13500*	2048	3628*
CCOc1ccc(Cc2nnc(N)s2)cc1OCC	-0.14	nt	11*	0.35	18204*	1736	4632*
COCCOC(=O)C1=C(C)N=C2SCCC(=O)N2C1c1cc(Br)ccc1OC (configuration not stated)	0.25	nt	-0.29	-0.086	nt	nt	nt
CC(C)Oc1snc(Cl)c1C(N)=O	0.16	nt	nt	-0.0071	nt	nt	nt
CNc1nc(OC)nc(N2CCOCC2)n1	-0.05	31	6*	0.24	19816*	1956	4052*
COc1ccc(-c2noc(CSc3nc(-c4ccccc4)cc(=O)[nH]3)n2)cc1OC	-0.11	38	7.6*	-0.24	7928*	nt	2680*
O=C(CSc1nnc(-c2cccs2)n1Cc1ccccc1)NCc1ccc2c(c1)OCO2	nt	-6	nt	nt	nt	nt	nt
Cn1c(N2CCCC2)nc2c1c(=O)n(Cc1cccc(F)c1)c(=O)n2C	0.5	-73	4.5*	0.31	11200*	1392	3216*
O=C(OCn1nnc2ccccc2c1=O)C1CCN(S(=O)(=O)c2cccs2)CC1	0.022	nt	4*	-0.0094	11392*	1780	2944
Cc1nnc(SCc2cn3ccsc3n2)n(N)c1=O	-0.017	nt	-0.72	0.16	nt	nt	nt
